Source: PubChem BioAssay (NCI)
This is part of a sample that, as a whole, favours compounds with a hit. Of some 83,000 tested, about 20% had one in any assay.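 Single-dose data. Exposure time 48 hours. Values below 10 considered active.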 Activity calls are given as the source filed them.

How the values were obtained:
Experiment in all cases: NCI-60 one-dose screen, 48 h (100 = growth as untreated, 0 = no growth, -100 = all killed)
Conditions in all cases: 10 µM unless noted
SR leukemia = test system: SR leukemia
RPMI-8226 leukemia = test system: RPMI-8226 leukemia
OVCAR-8 ovarian = test system: OVCAR-8 ovarian
OVCAR-5 ovarian = test system: OVCAR-5 ovarian
OVCAR-4 ovarian = test system: OVCAR-4 ovarian
SK-OV-3 ovarian = test system: SK-OV-3 ovarian
IGROV1 ovarian = test system: IGROV1 ovarian
OVCAR-3 ovarian = test system: OVCAR-3 ovarian
HS 578T breast = test system: HS 578T breast
NCI/ADR-RES ovarian = test system: NCI/ADR-RES ovarian

Measured: growth

COc1cc(C2CC(=O)Nc3n[nH]c(-c4ccccc4)c32)cc(OC)c1OC (stereo not given)
inactive: SR leukemia 31.8% | RPMI-8226 leukemia 90.6% | OVCAR-8 ovarian 80.1% | OVCAR-5 ovarian 91.3% | OVCAR-4 ovarian 88.4% | SK-OV-3 ovarian 85.5% | IGROV1 ovarian 71.4% | OVCAR-3 ovarian 36% | HS 578T breast 74.8% | NCI/ADR-RES ovarian 104%

N#Cc1c(Oc2ccc([N+](=O)[O-])cc2)nc2sc3cc(Cl)ccc3n2c1=N
inactive: SR leukemia 92.2% | RPMI-8226 leukemia 83.6% | OVCAR-8 ovarian 63.4% | OVCAR-5 ovarian 120% | OVCAR-4 ovarian 53.1% | SK-OV-3 ovarian 67.1% | IGROV1 ovarian 77.7% | OVCAR-3 ovarian 107% | HS 578T breast 41.8% | NCI/ADR-RES ovarian 86%

O=S(=O)(Cc1ccccc1)c1nc2ccccc2s1
inactive: SR leukemia 17% | RPMI-8226 leukemia 20.4% | OVCAR-8 ovarian 88.8% | OVCAR-5 ovarian 102% | OVCAR-4 ovarian 63.7% | SK-OV-3 ovarian 101% | IGROV1 ovarian 61.1% | OVCAR-3 ovarian 79.2% | HS 578T breast 96.2% | NCI/ADR-RES ovarian 96.5%

NC(=S)c1csc(CCNC(=O)c2ccccc2)n1
inactive: SR leukemia 107% | RPMI-8226 leukemia 102% | OVCAR-8 ovarian 106% | OVCAR-5 ovarian 117% | OVCAR-4 ovarian 91.2% | SK-OV-3 ovarian 101% | IGROV1 ovarian 112% | OVCAR-3 ovarian 113% | HS 578T breast 102% | NCI/ADR-RES ovarian 110%

COc1ccc(C2CC(c3cnccn3)=NN2)cc1OC (stereo not given)
inactive: SR leukemia 79.3% | RPMI-8226 leukemia 82.6% | OVCAR-8 ovarian 96.8% | OVCAR-5 ovarian 114% | OVCAR-4 ovarian 118% | SK-OV-3 ovarian 105% | IGROV1 ovarian 108% | OVCAR-3 ovarian 102% | HS 578T breast 97.4% | NCI/ADR-RES ovarian 102%

O=C1C2=C(CCN(Cc3ccccc3)C2)N2CCN=C2N1Cc1ccc(C(F)(F)F)cc1
inactive: SR leukemia 49.5% | RPMI-8226 leukemia 19% | OVCAR-8 ovarian 17% | OVCAR-5 ovarian 56.9% | SK-OV-3 ovarian 21% | IGROV1 ovarian 33% | OVCAR-3 ovarian 23.9% | HS 578T breast 36% | NCI/ADR-RES ovarian 16.6%
active: OVCAR-4 ovarian -4.49%

CCc1nc2ccccc2[nH]1
inactive: SR leukemia 100% | RPMI-8226 leukemia 98.9% | OVCAR-8 ovarian 101% | OVCAR-5 ovarian 110% | OVCAR-4 ovarian 112% | SK-OV-3 ovarian 105% | IGROV1 ovarian 130% | OVCAR-3 ovarian 119% | HS 578T breast 94.3% | NCI/ADR-RES ovarian 111%

CC(C)c1ccc(C(=O)OC(=O)c2ccc(C(C)C)cc2)cc1
inactive: SR leukemia 60.2% | RPMI-8226 leukemia 82.9% | OVCAR-8 ovarian 100% | OVCAR-5 ovarian 89.2% | OVCAR-4 ovarian 105% | SK-OV-3 ovarian 110% | IGROV1 ovarian 98.8% | OVCAR-3 ovarian 106% | HS 578T breast 104% | NCI/ADR-RES ovarian 95.4%

Cc1nc(Nc2cccc(NC(=O)Nc3ccc(Cl)cc3)c2)c2ccccc2n1
inactive: SR leukemia 22.1% | RPMI-8226 leukemia 66.8% | OVCAR-8 ovarian 93.9% | OVCAR-5 ovarian 106% | OVCAR-4 ovarian 47.8% | SK-OV-3 ovarian 97.8% | IGROV1 ovarian 102% | OVCAR-3 ovarian 90.7% | HS 578T breast 104% | NCI/ADR-RES ovarian 87.4%

c1ccc([P+](CCCc2n(Cc3ccc4ccccc4c3)c3ccccc3[n+]2Cc2ccc3ccccc3c2)(c2ccccc2)c2ccccc2)cc1
active: RPMI-8226 leukemia 6.9%
inactive: SR leukemia 30.8% | OVCAR-8 ovarian 70.2% | OVCAR-5 ovarian 60.1% | OVCAR-4 ovarian 74.4% | SK-OV-3 ovarian 84.5% | IGROV1 ovarian 20.8% | OVCAR-3 ovarian 75.8% | HS 578T breast 68.6% | NCI/ADR-RES ovarian 83.7%

[2H]c1nc(Nc2ncc(F)c(-c3cc(F)c4nc(C)n(C(C)C)c4c3)n2)c([2H])c([2H])c1CN1CCN(C([2H])([2H])C([2H])([2H])[2H])CC1
inactive: SR leukemia 36.3% | RPMI-8226 leukemia 42.8% | OVCAR-8 ovarian 67.1% | OVCAR-5 ovarian 55.6% | OVCAR-4 ovarian 74.2% | SK-OV-3 ovarian 18.8% | IGROV1 ovarian 47.3% | OVCAR-3 ovarian 71% | HS 578T breast 35.7% | NCI/ADR-RES ovarian 81%

Cc1c(Cl)cccc1NS(=O)(=O)c1ccccc1
inactive: SR leukemia 113% | RPMI-8226 leukemia 123% | OVCAR-8 ovarian 112% | OVCAR-5 ovarian 92% | OVCAR-4 ovarian 73.3% | SK-OV-3 ovarian 105% | IGROV1 ovarian 114% | OVCAR-3 ovarian 100% | HS 578T breast 102% | NCI/ADR-RES ovarian 104%

CC(=O)C(C(C)=O)c1nc2sc3cc(Cl)ccc3n2c(=N)c1C#N
inactive: SR leukemia 33.6% | RPMI-8226 leukemia 60.8% | OVCAR-8 ovarian 90.5% | OVCAR-5 ovarian 94.8% | OVCAR-4 ovarian 71.9% | SK-OV-3 ovarian 93.8% | IGROV1 ovarian 70.4% | OVCAR-3 ovarian 86.1% | HS 578T breast 48.5% | NCI/ADR-RES ovarian 88.3%

COc1cc2c(cc1OC)-c1ccc3cc4c(cc3c1N(CCCN1CCCCC1)C2)OCO4
inactive: RPMI-8226 leukemia 14.5% | OVCAR-8 ovarian 32.6% | OVCAR-5 ovarian 74.7% | OVCAR-4 ovarian 63.4% | SK-OV-3 ovarian 75.7% | IGROV1 ovarian 33.7% | OVCAR-3 ovarian 60.8% | HS 578T breast 56.1% | NCI/ADR-RES ovarian 54.7%
active: SR leukemia -7.48%

Cc1c(C(=O)O)nnn1-c1nccs1
inactive: SR leukemia 101% | RPMI-8226 leukemia 93% | OVCAR-8 ovarian 91.6% | OVCAR-5 ovarian 104% | OVCAR-4 ovarian 96.7% | SK-OV-3 ovarian 90.8% | IGROV1 ovarian 104% | OVCAR-3 ovarian 106% | HS 578T breast 86.9% | NCI/ADR-RES ovarian 103%

Cc1cnc(Nc2ccc(N3CCN(C)CC3)cc2)nc1Nc1ccc(Cl)c(NS(=O)(=O)C(C)(C)C)c1
inactive: OVCAR-8 ovarian 21.7% | OVCAR-5 ovarian 19.9% | OVCAR-4 ovarian 27.9% | NCI/ADR-RES ovarian 21%
active: SR leukemia -3.93% | RPMI-8226 leukemia 5.58% | SK-OV-3 ovarian -6.97% | IGROV1 ovarian 6.84% | OVCAR-3 ovarian 9.51% | HS 578T breast -6.51%

CSc1ncc(C)c(Nc2ccc(Cl)cc2)n1
inactive: SR leukemia 89.9% | RPMI-8226 leukemia 102% | OVCAR-8 ovarian 104% | OVCAR-5 ovarian 112% | OVCAR-4 ovarian 99.8% | SK-OV-3 ovarian 126% | IGROV1 ovarian 85.8% | OVCAR-3 ovarian 111% | HS 578T breast 94.9% | NCI/ADR-RES ovarian 98.1%

C[C@@H]1CC[C@@H]2[C@@H]1[C@H](OC(=O)/C=C/c1ccccc1)[C@]1(C3CCCCC3)C[C@@H](NC(=O)CO)[C@@]2(C)O1
active: HS 578T breast 8.45%
inactive: SR leukemia 93.9% | RPMI-8226 leukemia 100% | OVCAR-8 ovarian 98.6% | OVCAR-5 ovarian 94.6% | OVCAR-4 ovarian 102% | SK-OV-3 ovarian 112% | IGROV1 ovarian 101% | OVCAR-3 ovarian 98.6% | NCI/ADR-RES ovarian 95.4%

Cc1c(C)c2c(c(C)c1NC(=O)/C=C\C(=O)O)CCC(C)(CCCC(C)CCCC(C)CCCC(C)C)O2 (stereo not given)
active: SR leukemia 9.98%
inactive: RPMI-8226 leukemia 30.6% | OVCAR-8 ovarian 35.9% | OVCAR-5 ovarian 87.6% | OVCAR-4 ovarian 39.4% | SK-OV-3 ovarian 54.6% | IGROV1 ovarian 56.8% | OVCAR-3 ovarian 43.2% | HS 578T breast 57.4% | NCI/ADR-RES ovarian 43.1%

O=C(Nc1ccccc1Cl)OCCN1CCOCC1
inactive: SR leukemia 103% | RPMI-8226 leukemia 101% | OVCAR-8 ovarian 107% | OVCAR-5 ovarian 110% | OVCAR-4 ovarian 110% | SK-OV-3 ovarian 112% | IGROV1 ovarian 107% | OVCAR-3 ovarian 105% | HS 578T breast 120% | NCI/ADR-RES ovarian 104%

COC(=O)Nc1nc2ccc(C(=O)C3CC3)cc2[nH]1
active: SR leukemia -21.7% | RPMI-8226 leukemia -19.7% | OVCAR-8 ovarian 8.29% | IGROV1 ovarian -59.4% | OVCAR-3 ovarian -61.7% | HS 578T breast -17.7% | NCI/ADR-RES ovarian 9.11%
inactive: OVCAR-5 ovarian 48.9% | OVCAR-4 ovarian 44.7% | SK-OV-3 ovarian 22.7%

O=C1C2=C(CCN(Cc3ccccc3)C2)N2CCN=C2N1Cc1ccc(F)cc1F
active: OVCAR-4 ovarian -2.31%
inactive: SR leukemia 55.5% | RPMI-8226 leukemia 19.3% | OVCAR-8 ovarian 17.4% | OVCAR-5 ovarian 56.4% | SK-OV-3 ovarian 27.8% | IGROV1 ovarian 47.5% | OVCAR-3 ovarian 26.8% | HS 578T breast 45.8% | NCI/ADR-RES ovarian 20.1%

O=c1[nH]nc(-c2ccc(Cl)cc2)cc1Cc1ccccc1
inactive: SR leukemia 62.5% | RPMI-8226 leukemia 41.1% | OVCAR-8 ovarian 83% | OVCAR-5 ovarian 94.1% | OVCAR-4 ovarian 95.1% | SK-OV-3 ovarian 99.1% | IGROV1 ovarian 40.9% | OVCAR-3 ovarian 104% | HS 578T breast 103% | NCI/ADR-RES ovarian 98.4%

COc1cc(/C=C2\C=C(c3ccccc3)N(CCc3ccccc3)C2=O)cc(OC)c1OC
inactive: SR leukemia 85.5% | RPMI-8226 leukemia 83.3% | OVCAR-8 ovarian 38.5% | OVCAR-5 ovarian 105% | OVCAR-4 ovarian 33.4% | SK-OV-3 ovarian 62.9% | IGROV1 ovarian 83.1% | OVCAR-3 ovarian 87.7% | HS 578T breast 23.2% | NCI/ADR-RES ovarian 66.8%

Cc1ccccc1NC(=O)CN(C)C
inactive: SR leukemia 104% | RPMI-8226 leukemia 111% | OVCAR-8 ovarian 108% | OVCAR-5 ovarian 95.8% | OVCAR-4 ovarian 118% | SK-OV-3 ovarian 101% | IGROV1 ovarian 96% | OVCAR-3 ovarian 113% | HS 578T breast 113% | NCI/ADR-RES ovarian 101%

C[C@@H]1CC[C@@H]2[C@@H]1[C@H](OC(=O)/C=C/c1ccccc1)[C@]1(CCCOCCOCCOCCOC(=O)CCCC[C@@H]3SC[C@@H]4NC(=O)N[C@@H]43)C[C@@H](OC(=O)CO)[C@@]2(C)O1
inactive: SR leukemia 88.3% | RPMI-8226 leukemia 112% | OVCAR-8 ovarian 113% | OVCAR-5 ovarian 101% | OVCAR-4 ovarian 95.7% | SK-OV-3 ovarian 102% | IGROV1 ovarian 107% | OVCAR-3 ovarian 104% | HS 578T breast 99.5% | NCI/ADR-RES ovarian 105%

CCN(CC)CCOC(=O)Nc1ccccc1Cl
inactive: SR leukemia 102% | RPMI-8226 leukemia 88.8% | OVCAR-8 ovarian 104% | OVCAR-5 ovarian 110% | OVCAR-4 ovarian 120% | SK-OV-3 ovarian 108% | IGROV1 ovarian 101% | OVCAR-3 ovarian 108% | HS 578T breast 109% | NCI/ADR-RES ovarian 110%

COC(=O)CNC(=O)C(=O)c1c(O)c(O)c(C(C)C)c2cc(C)c(-c3c(C)cc4c(C(C)C)c(O)c(O)c(C(=O)C(=O)NCC(=O)OC)c4c3O)c(O)c12
inactive: SR leukemia 15% | RPMI-8226 leukemia 20.4% | OVCAR-8 ovarian 13% | OVCAR-5 ovarian 30.4% | IGROV1 ovarian 21.1% | OVCAR-3 ovarian 18% | HS 578T breast 20.2% | NCI/ADR-RES ovarian 20.9%
active: OVCAR-4 ovarian -5.2% | SK-OV-3 ovarian 6.72%
